The values that follow come from PubChem BioAssay (Tox21).

Structures are written as SMILES. Results filed as inconclusive are left out. Activity calls are given as the source filed them. The call rests on the fitted dose curve; in most records, active means well fitted inhibition curve with a large enough effect in the repeat runs; inconclusive means weak or mixed curves; inactive means no such curve, though single readings can be large or run the other way.

Sequence of Aromatase (Homo sapiens) (P11511 whole entry, looked up): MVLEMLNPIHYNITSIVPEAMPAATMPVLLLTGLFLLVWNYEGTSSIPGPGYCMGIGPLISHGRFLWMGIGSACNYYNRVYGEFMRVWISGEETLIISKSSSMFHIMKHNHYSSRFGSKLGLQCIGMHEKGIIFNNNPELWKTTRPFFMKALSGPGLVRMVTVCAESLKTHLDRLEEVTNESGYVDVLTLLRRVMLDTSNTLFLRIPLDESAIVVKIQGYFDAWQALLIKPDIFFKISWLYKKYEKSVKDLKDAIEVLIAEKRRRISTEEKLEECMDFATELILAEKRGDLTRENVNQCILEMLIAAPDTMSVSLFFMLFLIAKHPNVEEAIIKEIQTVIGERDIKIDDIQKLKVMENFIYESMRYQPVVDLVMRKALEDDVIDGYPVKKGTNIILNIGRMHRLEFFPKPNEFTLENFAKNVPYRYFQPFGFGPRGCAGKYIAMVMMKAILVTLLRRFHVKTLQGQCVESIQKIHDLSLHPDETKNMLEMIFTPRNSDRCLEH

The test has as its target Aromatase (Homo sapiens) (UniProt P11511). Description: qHTS assay to identify aromatase inhibitors (AID 743083). Further: nearly all actives have a fitted effect of over 55% in size. Conditions: MCF-7 aro ERE, testosterone-driven ERE luciferase, 24 h; series mostly up to 70.3 µM. For orientation: qHTS replaces the single test concentration by a dilution series.
`CC(C)[C@H]1CC[C@@H](C)CC1=O`: the outcome was inactive. On to `CCCCCCCCCCOc1cc2c(=O)c(C(=O)OCC)c[nH]c2cc1OCC`, for which the outcome was inactive.

`CCOC(=O)C1=NOC(c2ccccc2)(c2ccccc2)C1`: the result was inactive. For `CCCOC(=O)CC`, the outcome was inactive. Consider `COc1cc2c(cc1OC)-c1cc3ccc(OC)c(OC)c3c[n+]1CC2`, for which the call was inactive. With `CCCCN(CCC(=O)OCC)C(C)=O`, the call was inactive. Take `CC1OC1C1CCC2(C)OC2C1` (stereo unspecified): the compound was called inactive. The same measure for `CC1=CC(=O)[C@H]2C[C@@H]1C2(C)C`: “inactive”.

For the compound `CCN1C=CN(C)C1C` (stereo unspecified), the result was inactive. Take `CC(=O)N1C[C@H](O)C[C@H]1C(=O)O`: the compound was called inactive. The same measure for `O=C(c1ccccc1)C1(O)CCCCC1`: “inactive”; for `CN1CC(=O)N/C1=N/C(=O)Nc1cccc(Cl)c1`: “inactive”.

On to `CN1CCC(=C2c3ccccc3CCc3cccnc32)CC1`, for which the outcome was inactive. To `CC(=O)c1ccccc1[N+](=O)[O-]` belongs “inactive”; to `O=C(O)c1cc(C(=O)O)cc(C(=O)O)c1`, “inactive”; to `CCN(CC#N)c1cccc(C)c1`, “inactive”. To `CCCCCCC1CCC(=O)O1` (stereo unspecified) belongs “inactive”; to `CC(C#N)(CCC(=O)O)N=NC(C)(C#N)CCC(=O)O` (stereo unspecified), “inactive”.

Regarding `O=CN(CCO)CCO`, the outcome was inactive. Regarding `NC(=O)Cc1cccc2ccccc12`, the compound was classed as inactive.

On to `C=CCCCCCCCCC(=O)OCC`, for which the result was inactive. Consider `CC(C)(C)C(=O)c1ccccc1`, for which the result was inactive.

As for `CC1(C)[C@@H]2CC[C@@]1(C)[C@H](O)C2`, the compound was classed as inactive. For `CC1=NN(c2cc(S(=O)(=O)O)ccc2Cl)C(=O)C1N=Nc1ccccc1` (stereo unspecified), the compound was called inactive. The same measure for `CC(C)NNC(=O)c1ccncc1`: “inactive”; for `CCCCCC(C)N` (stereo unspecified): “inactive”; for `COCCOC[C@H](CC1(C(=O)NC2CCC(C(=O)O)CC2)CCCC1)C(=O)Oc1ccc2c(c1)CCC2` (stereo partly specified): “inactive”.

Take `CO[C@@]1(NC(=O)C(C(=O)O)c2ccc(O)cc2)C(=O)N2C(C(=O)O)=C(CSc3nnnn3C)CO[C@@H]21` (stereo partly specified): the result was inactive. On to `CC(=O)Nc1ccc(OCC(O)CNC(C)C)cc1` (stereo unspecified), for which the result was inactive. The same measure for `CCN[C@H]1C[C@H](C)S(=O)(=O)c2sc(S(N)(=O)=O)cc21`: “inactive”; for `CCCCOC(=O)CCC(C)=O`: “inactive”.
